# According to the supplement of paper PMC11634586:
# Counter-ions that a name gives are not always drawn. Values without a mark were called inactive.
# Tested on: NCI-H1688
# Assay: inhibition of cell viability relative to untreated control (fraction); higher = stronger growth inhibition, active = 0.5 or more
# Conditions: 30 µM; 24 h
# Outline: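 NCI-H1688 small cell lung cancer cells were plated in 96-well plates at 3 × 10^3 cells/well, and 24 h later they were exposed to a natural compound library (TargetMol) at 30 µM for 24 h at 37°C with 5% CO2. Viability was measured in triplicate using Cell Counting Kit-8, read as absorbance at 450 nm. Inhibition of cell viability is given as a fraction, calculated from viability normalised to untreated cells.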
row,Compound,inhibition of cell viability
1,O=C1C=C(O)C(=O)c2ccccc21 [Lawsone],-0.319
2,O=c1oc2ccccc2c(O)c1Cc1c(O)c2ccccc2oc1=O [Dicumarol],0.308
3,CC(C)[C@@H](C)/C=C/[C@@H](C)[C@H]1CC[C@H]2C3=CC=C4C[C@@H](O)CC[C@]4(C)[C@H]3CC[C@]12C [Ergosterol],-0.172
4,O=c1cc[nH]c(=O)[nH]1 [Uracil],-0.231
5,C/C1=C2N=C(/C=C3N=C(/C(C)=C4\[N-]C(C(CC(N)=O)C4(C)CCC(=O)NCC(C)OP(=O)([O-])OC4C(CO)OC(n5cnc6cc(C)c(C)cc65)C4O)C4(C)N=C1C(CCC(N)=O)C4(C)CC(N)=O)C(CCC(N)=O)C\3(C)C)C(CCC(N)=O)C/2(C)CC(N)=O.[CH3-].[Co+3] (stereo not drawn) [Methylcobalamin],0.0835
6,NCCCNCCCCNCCCN [Spermine],-0.283
7,O=C(OC[C@H]1O[C@@H](OC(=O)c2cc(O)c(O)c(OC(=O)c3cc(O)c(O)c(O)c3)c2)[C@H](OC(=O)c2cc(O)c(O)c(OC(=O)c3cc(O)c(O)c(O)c3)c2)[C@@H](OC(=O)c2cc(O)c(O)c(OC(=O)c3cc(O)c(O)c(O)c3)c2)[C@@H]1OC(=O)c1cc(O)c(O)c(OC(=O)c2cc(O)c(O)c(O)c2)c1)c1cc(O)c(O)c(OC(=O)c2cc(O)c(O)c(O)c2)c1 [Glycerite],0.821 (active)
8,CC1(C)O[C@H]2CC(=O)OC[C@]23[C@H]2CC[C@@]4(C)[C@H](c5ccoc5)OC(=O)[C@H]5O[C@]54[C@]2(C)C(=O)C[C@@H]13 [Limonin],-0.0414
9,COC(=O)CC[C@@H](C)[C@H]1CC[C@H]2[C@@H]3[C@H](O)C[C@@H]4C[C@H](O)CC[C@]4(C)[C@H]3C[C@H](O)[C@]12C [Methyl Cholate],0.013
10,C=CCS[S+]([O-])CC=C (stereo not drawn) [Allicin],-0.267
11,OC[C@@H](O)[C@H](O)[C@H](O)[C@@H](O)CO [Dulcitol],-0.284
12,O=c1c(-c2ccc(O[C@@H]3O[C@H](CO)[C@@H](O)[C@H](O)[C@H]3O)cc2)coc2cc(O)cc(O)c12 [Sophoricoside],0.495
13,CC1(C)CC[C@]2(C(=O)O)CC[C@]3(C)C(=CC[C@@H]4[C@@]5(C)CCC(=O)C(C)(C)[C@@H]5CC[C@]43C)[C@@H]2C1 [Oleanonic Acid],0.342
14,Nc1ncnc2c1ncn2[C@@H]1O[C@H](CO)[C@@H](O)[C@H]1O [Adenosine],0.189
15,COc1ccc2cc1Oc1ccc(cc1)C[C@H]1c3cc(c(OC)cc3CCN1C)Oc1c(OC)c(OC)cc3c1[C@H](C2)N(C)CC3 [Tetrandrine],1.01 (active)
16,COc1ccc2c(c1OC)C(=O)O[C@@H]2[C@H]1c2c(cc3c(c2OC)OCO3)CCN1C [Noscapine hydrochloride],0.323
17,O=c1c(O)c(-c2cc(O)c(O)c(O)c2)oc2cc(O)cc(O)c12 [Myricetin],0.0201
18,O=c1ccc2ccccc2o1 [Coumarin],-0.151
19,O=c1oc2c(O)c(O)cc3c(=O)oc4c(O)c(O)cc1c4c23 [Ellagic acid],-0.099

row,Compound,inhibition of cell viability
1,OC[C@H]1O[C@H](O[C@]2(CCl)O[C@H](CCl)[C@@H](O)[C@@H]2O)[C@H](O)[C@@H](O)[C@H]1Cl [Sucralose],0.0847
2,Nc1nc(=O)c2nc(CNc3ccc(C(=O)N[C@@H](CCC(=O)O)C(=O)O)cc3)cnc2[nH]1 [Folic acid],-0.206
3,O=c1ccc2ccc(O)cc2o1 [7-Hydroxycoumarin],-0.0276
4,O=C(O)C1=C[C@@H](O)[C@@H](O)[C@H](O)C1 [Shikimic Acid],0.0707
5,C[C@]12CC[C@@H]3c4ccc(O)cc4CC[C@H]3[C@@H]1CC[C@@H]2O [Estradiol],0.296
6,CC1(C)CC[C@]2(C(=O)O)CC[C@]3(C)C(=CC[C@@H]4[C@@]5(C)CC[C@H](O)[C@@](C)(CO)[C@@H]5CC[C@]43C)[C@@H]2C1 [Hederagenin],0.274
7,C[C@H](CCC(=O)O)[C@H]1CC[C@H]2[C@@H]3[C@H](O)C[C@@H]4C[C@H](O)CC[C@]4(C)[C@H]3CC[C@]12C [Chenodeoxycholic acid],0.152
8,CC[C@H](C)[C@H](N)C1=N[C@H](C(=O)N[C@@H](CC(C)C)C(=O)N[C@H](CCC(=O)O)C(=O)N[C@H](C(=O)N[C@H]2CCCCNC(=O)[C@H](CC(N)=O)NC(=O)[C@@H](CC(=O)O)NC(=O)[C@H](Cc3cnc[nH]3)NC(=O)[C@@H](Cc3ccccc3)NC(=O)[C@H]([C@@H](C)CC)NC(=O)[C@@H](CCCN)NC2=O)[C@@H](C)CC)CS1 [Bacitracin],-0.0913
9,O=C(O)c1ccc(O)c(O)c1 [Protocatechuic acid],0.00558
10,COc1ccc2ccc(=O)oc2c1CC=C(C)C [Osthole],0.166
11,C=C1CC23CCC4C(C)(C(=O)OC5OC(CO)C(O)C(O)C5O)CCCC4(C)C2CCC1(OC1OC(CO)C(O)C(OC2OC(CO)C(O)C(O)C2O)C1OC1OC(C)C(O)C(O)C1O)C3 (stereo not drawn) [Dulcoside B],0.0729
12,O=c1c(O)c(-c2ccccc2)oc2ccccc12 [3-Hydroxyflavone],0.587 (active)
13,CC(=O)c1c(O)cc(O)cc1O [Phloracetophenone],0.00993
14,C[C@@H]1O[C@@H](OC[C@H]2O[C@@H](Oc3c(-c4ccc(O)c(O)c4)oc4cc(O)cc(O)c4c3=O)[C@H](O)[C@@H](O)[C@@H]2O)[C@H](O)[C@H](O)[C@H]1O [Rutin],0.272
15,O=C[C@H](NS(=O)(=O)O)[C@@H](O)[C@H](O)[C@H](O)CO [N-Sulfo-glucosamine sodium salt],0.162
16,C[C@H](CCC(=O)O)[C@H]1CC[C@H]2[C@@H]3CC[C@@H]4C[C@H](O)CC[C@]4(C)[C@H]3C[C@H](O)[C@]12C [Deoxycholic acid],-0.113
17,C[C@@H]1CC[C@]2(C(=O)O[C@@H]3O[C@H](CO)[C@@H](O)[C@H](O)[C@H]3O)CC[C@]3(C)C(=CC[C@@H]4[C@@]5(C)CC[C@H](O)[C@@](C)(CO)[C@@H]5CC[C@]43C)[C@@H]2[C@]1(C)O [Pedunculoside],0.134
18,CC(=O)O[C@@]12CO[C@@H]1C[C@H](O)[C@@]1(C)C(=O)[C@H](O)C3=C(C)[C@@H](OC(=O)[C@H](O)[C@@H](NC(=O)OC(C)(C)C)c4ccccc4)C[C@@](O)([C@@H](OC(=O)c4ccccc4)[C@H]21)C3(C)C [Docetaxel],0.493
19,OC[C@H]1O[C@H](O[C@H]2[C@H](O)[C@@H](O)[C@H](O)O[C@@H]2CO)[C@H](O)[C@@H](O)[C@@H]1O [Maltose],0.0503
